# Compound activity from PubChem BioAssay.
# aSyn UTR act = Activators via SNCA 5'UTR binding, MLPCN. activity score, % (tested at 7.5 µM), hits read low. alpha-synuclein 5'UTR reporter, activators screen. hit rate 7.1% among 300,000; in the data active = activity score below about -60%
# The depositor's hits bear a star. A selection follows.
SMILES,aSyn UTR act
Clc1cccc(Nc2nc(-c3cccnc3)cs2)c1,-271*
COc1ccc(-c2nc(C#N)c(NCc3ccco3)o2)cc1,-182*
O=C(CSc1ccc(F)cc1)Nc1ccccc1Br,-75*
O=C(Nc1cccc(-c2nc3ccccc3o2)c1)c1ccc(N2C(=O)C3C4C=CC(C4)C3C2=O)cc1 (centres undefined),88
CCOc1ccc(Nc2nc(-c3sc(N)nc3C)cs2)cc1,-70*
Cc1onc(-c2ccccc2Cl)c1C(=O)N1CCN(c2cccc(Cl)c2)CC1,67
CCC(=O)NC(=S)Nc1ccc(NC(=O)c2ccco2)cc1,-86*
O=C(Nc1ccc(F)cc1)Nc1ccc(N2CCOCC2)c2nonc12,-145*
COc1cc(C)ccc1OCc1cc(C(=O)N2CCCCCCC2)no1,-62*
CC(=O)c1ccc(NCCC(=O)c2ccccc2)cc1,-82*
O=C(CSc1nc2ccccc2o1)N/N=C/c1ccco1,-82*
NS(=O)(=O)c1cccc(NC(=O)Nc2ccc(Cl)cc2)c1,-92*
Nc1nnc(-c2cc3ccccc3oc2=O)s1,-116*
Cc1c(OCC(F)(F)F)ccnc1CSc1nc2ccccc2[nH]1,-142*
CCOC(=O)c1cnn(-c2cc(Oc3ccccc3C)ncn2)c1N,-88*
Brc1ccc(-c2nc(N/N=C/c3cccnc3)c3ccccc3n2)cc1,-92*
Cc1c(Cl)c(C(=O)NNC(=S)Nc2ccccc2)nn1C,-102*
C/C(=N\NC(=O)COc1ccccc1-c1ccccc1)c1ccccn1,114
CCn1cnc2cc(NCc3ccccc3Cl)ccc21,-87*
O=C(Nc1ccccc1O)c1ccc([N+](=O)[O-])cc1,-70*
Cc1nn(-c2ccccc2)c2sc(C(=O)NC3CC3)cc12,-100*
Cc1ccc(C)c(NC(=S)c2ccc3ccccc3n2)c1,-288*
N#C/C(=C\c1cccc([N+](=O)[O-])c1)c1ccccn1,-67*
Clc1ccccc1N1CCN(Cc2c[nH]c3ccccc23)CC1,64
CCN(CC)Cc1c(C(=O)N/N=C/c2ccc(OCc3ccccc3C)cc2)nnn1-c1nonc1N,-87*
SMILES,aSyn UTR act
Cc1cc(NC(=O)COc2ccccc2C)no1,-116*
COc1ccc(-c2csc(NC(=O)c3cccc(S(=O)(=O)N4CCN(C)CC4)c3)n2)cc1,-71*
Clc1cc2nc3ccccn3c2cc1Cl,-115*
NC1=NN=C(c2ccc3c(c2)OCCO3)CS1,57
CN(C)/C=C(\C#N)C(=O)Nc1ccccc1,-73*
COc1ccc(OC)c(NC(=O)c2nc(S(=O)(=O)Cc3ccccc3)ncc2Cl)c1,99
CC(Oc1cccc(Cl)c1)C(=O)Nc1ccc([N+](=O)[O-])cn1 (centres undefined),55
CCCC(=O)N(CCN1CCOCC1)c1nc2c(F)cc(F)cc2s1,-86*
Cc1ccc2nc(SCC(=O)c3ccccc3)nc(=O)n2c1,-112*
O=C(Nc1nccc(-c2cccs2)n1)c1cccs1,-92*
CCOc1ccc(NC(=S)Nc2cccc3cnccc23)cc1,-89*
O=C(NC(=O)c1ccccc1)NC1(C(F)(F)F)OCCO1,-113*
CN(C)c1cc(N/N=C/c2ccc(Cl)cc2)nc(N(C)C)n1,-64*
O=C(Nc1cccc(C(F)(F)F)c1)Nc1ccc(N2CCCC2)c(S(=O)(=O)Nc2ccccc2Cl)c1,93
Cc1cccc(NC(=O)C(=O)NCC2CCCO2)c1 (centres undefined),-92*
CCCOC1CCCN(C(=O)CCc2nnc(Cc3cccc(C)c3)o2)C1 (centres undefined),-164*
Cc1ccc(-c2csc(N=C(N)N)n2)cc1,-116*
CC(C)(C)C(=O)Cn1ncc(N2CCCC2)c(Br)c1=O,-72*
O=C(c1cc2ccccc2oc1=O)N1CCN(c2ncccn2)CC1,-92*
Cc1oc(-c2ccc3c(c2)OCCO3)cc1C(=O)O,-135*
COc1ccc(/C=N/Nc2ccccn2)cc1OC,-114*
CC(C)(C)NC(=O)Nc1ccc(Br)cc1,-138*
CC(C)c1nnc(NC(=O)c2nc(S(=O)(=O)Cc3ccccc3)ncc2Cl)s1,-81*
O=C(CCc1nnc(CCc2c[nH]c3ccccc23)o1)NC1CCC1,-133*
COc1ccc(-c2nc(-c3cccc(C)c3)no2)cc1OC,-200*
SMILES,aSyn UTR act
O=C(O)c1ccc(N/N=C/c2ccc3nccnc3c2)cc1,94
COc1ccc2nc(SCc3cccc(C)c3)nc(C)c2c1,-106*
CCCOc1ncnc2c1sc1nc3c(cc12)COC(C)(C)C3,-112*
Brc1ccc(C2=CC(c3cccs3)n3ncnc3N2)cc1 (centres undefined),-107*
C/C(CC(=O)Nc1ccccn1)=N\NC(=O)c1ccccc1O,71
Cn1c(C(=O)NC2CCCCC2)cc2c(=O)n3ccccc3nc21,-134*
O=C(CCC(=O)c1cccs1)c1cccs1,-69*
COc1ccc(-c2nc3ccccn3c2NCc2ccc3c(c2)OCO3)cc1,-91*
O=P(O)(O)c1ccccc1OCCOCCOCCOCCOc1ccccc1P(=O)(O)O,-130*
COC(=O)c1ccc(-c2ccc(/C=N/N3C(=O)C4C5C=CC(C6CC56)C4C3=O)o2)cc1 (centres undefined),-100*
COc1cccc(N/C=C/C(=O)c2ccc(Br)cc2)c1,-117*
COc1ccccc1NCC(=O)N/N=C(\C)c1cccs1,-92*
O=C(Nc1nc2ccccc2s1)c1cc(-c2ccccc2)nn1-c1ccccc1,-137*
COc1ccc(C2=Nn3c(nnc3-c3ccc(OC)cc3)SC2)cc1,100
CC(C)[C@@H](CO)NC(=O)c1ccc2c3n(nc2c1)-c1ccc(Cl)cc1CO3,-180*
O=C(Nc1nc2c(Cl)cccc2s1)c1ccc([N+](=O)[O-])o1,-80*
O=C(Nc1ccc2nc[nH]c2c1)c1ccco1,-74*
Nc1c(C(=O)c2ccc(F)cc2)oc2ccccc12,-137*
O=C1C(Cl)=C(NCc2cccnc2)C(=O)c2ccccc21,-141*
O=C1OC2(CCCCC2)OC(=O)C1=CNc1ccc2c(c1)OCO2,-83*
COc1ccccc1C(=O)COC(=O)/C=C/c1ccccc1,-69*
COc1ccc2o/c(=N\O)c(C(=O)Nc3ccc(C)cc3)cc2c1,-282*
CCn1ccc(C(=O)Nc2cccc(Cl)c2)n1,-159*
Cc1ccc(NC(=O)c2ccc3nc[nH]c3c2)cc1C,-170*
O=C(Nc1ccc(Cc2ccncc2)cc1)c1cccs1,-66*
SMILES,aSyn UTR act
Cc1cnn(-c2cc(Oc3ccccc3)ncn2)c1,-216*
Cc1nc2ccc(NC(=S)NCc3ccccc3)cc2nc1C,-80*
O=C(c1cc2ccccc2oc1=O)N(c1ccccc1)C1C=CS(=O)(=O)C1 (centres undefined),-102*
Cc1ccc(C(=O)NCCc2cccs2)cc1,73
O=C(Nc1ccc(N2CCOCC2)c(Cl)c1)c1ccc2c(c1)OCCO2,-93*
O=C(COc1ccccc1Br)NCc1ccccn1,-71*
Cc1cccc(C(=O)c2c(N)sc3c2CCC(C)C3)c1 (centres undefined),-85*
CC(=O)c1cnc2nc(SCc3ccccc3)nn2c1C,-157*
COC(=O)c1sc(NC(=S)NC(=O)c2ccccc2F)nc1C,-152*
O=C(CN1CCN(Cc2ccccc2)CC1)N/N=C/C=C/c1ccco1,-95*
O=C(Nc1ccc(F)cc1)c1sc(Cl)nc1-c1ccccc1,-73*
COCC(=O)n1nc(-c2ccccc2)nc1NCc1ccc(N(C)C)cc1,-83*
